From PubChem BioAssay
NPC1 prom act: activates the NPC1 promoter. 2.4% of 320,000 active. Potency, µM (titrated, usually from 9.22 µM), for the others: at the highest dose activation, usual class: activators. Huh7 NPC1 promoter luciferase reporter, 24 h. AID 485313; note: % of control where 0% means no effect; nearly all actives have a fitted effect of over 60% in size
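Luminescence from an NPC1 promoter-driven luciferase reporter in stably transfected Huh7 cells was measured after 24 h compound treatment at 37 °C, followed by 10 min ambient incubation with luciferase detection reagent.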
SMN2 splice up: increases expression of the SMN2 splice variant; HEK293 SMN2-luciferase splicing reporter, luminescence, 30-36 h; Potency, µM (top dose mostly 46.1 µM), inactives show at the top dose activity change, positive = activation, usual class: activators; 2.8% of 210,000 active; note: % of control where 0% means no effect; nearly all actives have a fitted effect of over 55% in size
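HEK293 cells carry an SMN2 minigene-luciferase reporter in which exon 7 inclusion puts luciferase in frame. Cells were seeded at 2000 cells/well, attached for 10-12 hours, then exposed to compounds for 30-36 hours at 37C before ONE-Glo luminescence.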
FLuc counter: counter-screen for miR-21 project: firefly luciferase inhibitors or activators; purified FLuc, Km substrates, luminescence inhibition; Potency, µM (highest dose often 57.5 µM), for inactives: at the top dose activity change, negative = inhibition, usual class: inhibitors; 6.9% of 360,000 active; P08659; AID 588342;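 note: plate controls were vehicle for no effect and reference inhibitor for full effect; nearly all actives have a fitted effect of over 55% in size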
Target sequence (P08659 whole entry, looked up): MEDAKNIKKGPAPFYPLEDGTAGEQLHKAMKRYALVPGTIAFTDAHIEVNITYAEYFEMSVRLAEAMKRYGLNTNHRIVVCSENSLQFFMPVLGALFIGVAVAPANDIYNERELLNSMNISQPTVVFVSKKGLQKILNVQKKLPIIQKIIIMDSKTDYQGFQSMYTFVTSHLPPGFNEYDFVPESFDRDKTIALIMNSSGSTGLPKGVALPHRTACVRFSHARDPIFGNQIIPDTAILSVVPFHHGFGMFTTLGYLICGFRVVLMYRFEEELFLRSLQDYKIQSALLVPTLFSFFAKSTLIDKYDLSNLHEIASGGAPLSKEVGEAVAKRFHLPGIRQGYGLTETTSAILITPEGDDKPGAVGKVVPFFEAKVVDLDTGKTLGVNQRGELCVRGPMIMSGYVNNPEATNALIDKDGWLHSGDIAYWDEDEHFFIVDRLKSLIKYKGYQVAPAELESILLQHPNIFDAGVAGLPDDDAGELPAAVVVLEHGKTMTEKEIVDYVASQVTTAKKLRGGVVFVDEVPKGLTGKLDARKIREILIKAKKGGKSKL
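Purified P. pyralis luciferase, 10 nM final, with Km-level 10 uM D-luciferin and 10 uM ATP in 50 mM Tris acetate pH 7.5, 10 mM Mg acetate, 0.01% Tween-20, 0.05% BSA; 6-point qHTS titration about 60 µM downward; luminescence read.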
Rab9 promoter act: activators of Rab9 promoter | Huh7 Rab9 promoter-luciferase reporter, luminescence, 24 h | Potency, µM (highest dose often 9.22 µM), without a hit: at the top dose activation, negative = inhibition, actives largely listed as activators | 2.8% of 320,000 active | AID 485297; note: % of control where 0% means no effect; nearly all actives have a fitted effect of over 60% in size
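Using Huh7 cells stably transfected with Rab9 promoter–luciferase, compounds were incubated 24 h at 37 °C, 5% CO2; luciferase luminescence was read 10 min after reagent addition.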
Luc counter: counter-screen: inhibitors of Kinase-Glo firefly luciferase; Q27757; Kinase-Glo luciferase, ATP luminescence, 8 min; Potency, µM (highest dose often 38.3 µM), for the others: top-dose activity change, negative = inhibition, actives largely listed as inhibitors; 0.28% of 200,000 active; AID 1379; note: % is set by controls: 0 for no effect and ±100 for the full control effect; nearly all actives have a fitted effect of over 60% in size
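Inhibition of Kinase-Glo luciferase light generation was assessed at 10 uM ATP in pH 7.2 imidazole buffer, with luminescence measured after eight minutes at ambient temperature.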
* = called active by the depositor; u = inconclusive; x = no result given; [ ] = dose if it differs, or a comment. Only some compounds are listed: those with a hit (about 7.3% of all), similar ones and a draw of the others. Calls come from the whole dose curve; as a rule, active = well fitted curve in the direction sought with a large enough effect; inconclusive = small, poorly fitted or top-dose-only effect, or another doubt; inactive = no such curve, though single readings can be large; an effect the other way counts as inactive or inconclusive. Potency is the fitted concentration of half-maximal effect.

SMILES	NPC1 prom act	SMN2 splice up	FLuc counter	Rab9 promoter act	Luc counter
Cc1cccc(N=C2NN=C(c3c(C)[nH]c4ccccc34)CS2)c1	-6.4%	-106.2%	-1.1%	-0.2%	0.8%
N#C/C(=N/Nc1ccc(OC(F)(F)F)cc1)C(N)=S	-25.2%	x	10.7µM*	-35.8%	x
CCCCCCc1cc2cc(C(=O)Nc3ccc(OC)cc3)c(=O)oc2cc1O	-8.1%	-15.9%[1.84 µM]	2.7%	-18.1%	-1.3%
COc1ccc(C(=O)Nc2cc3c(cc2Cl)OCCCO3)cc1	2µM*	u	9.53µM*	3.55µM*	-3.0%
O=C(/C=C/Nc1ccc(F)cc1F)c1cccs1	0.562µM*	0.398µM*	0.107µM*	2µM*	7.94µM*
COc1ccc2[nH]c(C(=O)Nc3ccc4c(c3)OCO4)cc2c1	3.16µM*	x	4.78µM*	2.82µM*	x
CCOC(=O)C1(Cc2cccc(OC)c2)CCCN(C(=O)CNC(C)=O)C1 (configuration not stated)	u	x	15.1µM*	3.16µM*	x
CCOc1ccc(-n2nnnc2SCC(=O)c2ccccc2)cc1	24.2%	-17.9%	u	-2.2%	-4.3%
CS(=O)(=O)N1CCc2cc(C(=O)NCc3ccccc3)ccc21	x	0.5%	-0.3%	x	x
CC(C)(C)c1ccc(C2CC2C(=O)N/N=C\c2ccc[nH]2)cc1 (configuration not stated)	-40.0%	x	16.9µM*	-59.7%	-5.1%
Cc1ccc(C(=O)CSc2ncnc3ccccc23)o1	3.98µM*	10.9%	13.5µM*	3.98µM*	-17.8%
CCOc1ccc(NC(=O)c2ccccc2CO)cc1	u	12.2%	16.9µM*	u	-17.3%
O=C(NCCN1CCOCC1)c1cc(-c2ccccc2Cl)on1	-1.9%	x	u	-7.9%	x
COc1ccc2nc(NCCCO)[nH]c2c1	-0.2%	8.7%	-2.7%	2.0%	1.4%
CCN1CCN(c2cc(C)c3cc(NC(=O)c4ccc(OC)c(OC)c4)ccc3n2)CC1	5.4%	12.7%	-14.9%	-1.5%	0.3%
Fc1ccc(-c2ncc3ccccn23)cc1	-0.1%	x	-14.7%	-0.2%	-5.1%
COCCn1c(C)cc(C(=O)COC(=O)c2cc3c(s2)CCC3)c1C	3.55µM*	-8.2%	10.7µM*	3.98µM*	-4.3%
O=C(CSc1ncc2c(n1)-c1ccccc1N(Cc1ccc(F)cc1)S2(=O)=O)NCCc1ccccc1	x	x	3.4%	x	x
COc1ccc(CNC(=O)CCc2c(C)c3cc4c(C)c(C)oc4cc3oc2=O)cc1	x	2.9%	-7.1%	x	x
CCCSC1=C(C#N)C2(CCCCC2)C(C#N)=C(N)N1	-0.5%	x	21.3µM*	-7.3%	0.4%
O=S(=O)(c1cc(F)ccc1F)N1CCC2(CC1)OCCO2	3.55µM*	x	12µM*	3.98µM*	x
Cc1nc2ncnn2c(C)c1CCC(=O)NCc1ccc(Cl)cc1	x	4.2%	-4.4%	x	x
Cc1nc(-c2ccc(O)c(O)c2)cs1	-6.9%	2.0%	-17.8%	28.9%	-4.6%
O=C(Nc1cccc(S(=O)(=O)N2CCCCC2)c1)c1ccc(OCC2CCCO2)cc1 (configuration not stated)	-5.4%	-66.7%	15.1µM*	4.1%	12.9%
COc1cccc2cc(S(=O)(=O)c3ccc(F)c(C)c3)c(=O)oc12	x	-4.7%	0.6%	x	x
SMILES	NPC1 prom act	SMN2 splice up	FLuc counter	Rab9 promoter act	Luc counter
CCNc1nc(N)c(C(=O)c2ccc(Cl)s2)s1	u	20µM*	9.53µM*	3.55µM*	-3.4%
CCc1ccn2cc(-c3ccc4c(c3)OCO4)nc2c1	u	x	0.0601µM*	u	x
Cc1cc(=O)[nH]c(N/N=C/c2ccc(-c3ccc(F)cc3)o2)n1	25.9%	x	6.01µM*	u	x
CCN(CC)S(=O)(=O)c1cccc(C(=O)N/N=C(\C)c2cccs2)c1	3.55µM*	11.2µM*	10.7µM*	3.16µM*	-2.5%
O=C(Nc1ccc(SC(F)F)cc1)c1cc(-c2ccc3c(c2)OCCO3)on1	x	x	5.36µM*	x	x
O=C(NCc1ccc2c(c1)CCN2C(=O)c1ccc(F)cc1)c1cc2ccccc2[nH]1	x	x	-2.9%	x	x
S=C(NC1CCCCC1)c1ccc2c(c1)OCO2	24.2%	18.8%	8.49µM*	24.9%	-0.4%
COc1cccc(C(=O)Nc2nc3nc(C)c(Cc4ccccc4)c(=O)n3[nH]2)c1	x	23.4%	u	x	x
CCOC(=O)N1CCN(c2nc(-c3ccc(OC)cc3)no2)CC1	u	-25.7%	16.9µM*	20.5%	-1.3%
CCOc1ccc(NC(=O)c2ccc(CC)s2)c([N+](=O)[O-])c1	u	x	-5.1%	2.24µM*	-4.1%
CCC(=O)N1CCc2cc(Br)cc(S(=O)(=O)CCC(=O)Nc3ccc(C)c(C)c3)c21	x	x	5.2%	x	x
COCCn1c(SCc2ccc(C(=O)OC)o2)nc2cc(Cl)ccc2c1=O	0.7%	-9.1%	-1.2%	3.55µM*	-1.0%
COc1cccc(CSc2nc3n(n2)C(c2cccc(F)c2)C(C(=O)Nc2ccccc2C)=C(C)N3)c1 (configuration not stated)	x	x	0.1%	x	x
COc1ccccc1OCCCOc1ccc(C)cc1Br	u	u	4.78µM*	u	15.3%
COc1cccc(NC(=S)NC(=O)/C=C/c2ccc(F)cc2)c1	5.1%	x	-4.3%	-1.9%	x
Cc1ccc(C(=O)CC(=O)c2ccc(C)cc2O)cc1	u	x	16.9µM*	u	x
O=C(CCC1N=C2c3ccccc3N=C(SCc3ccccc3Cl)N2C1=O)N1CCN(c2ccccc2)CC1 (configuration not stated)	x	-3.7%	-0.7%	x	x
CCc1cccc(CC)c1NC(=O)CCCSc1nc2ccccc2s1	-0.5%	x	-1.5%	-3.2%	x
Cc1cccc(-c2nc(CN3CCCC(C(=O)NCCc4ccc(Cl)cc4)C3)c(C)o2)c1 (configuration not stated)	x	-64.6%	u	x	x
O=C(Nc1ccc(Nc2ccccc2)cc1)c1cccc(F)c1	u	x	13.5µM*	4.47µM*	x
CCOc1ccc(OCC(=O)Nc2c(C(=O)Nc3ccc(C)cc3)oc3ccccc23)cc1	x	-0.3%	-3.9%	x	x
COc1cc2ccccc2cc1C(=O)N/N=C/c1ccc2c(c1)OCO2	-27.9%	x	u	-19.9%	x
CCNC(=S)NNC(=O)c1cc(-c2cc(C)ccc2C)nc2ccccc12	-4.7%	-18.0%	19µM*	-0.8%	6.1%
CCC(C)Nc1nc(-c2ccc3c(c2)NC(=O)CO3)cs1 (configuration not stated)	21.0%	1.5%	16.9µM*	u	0.5%
Cc1ccc(NC(=O)Cn2c(=O)n(CCc3ccccc3)c(=O)c3sc4ccccc4c32)cc1C	x	16.1%	-0.4%	x	x
COC(=O)CCn1nnc(-c2ccc(C)cc2)n1	-2.0%	19.3%	16.9µM*	3.0%	3.9%
COc1cc2ccccc2cc1C(=O)Nc1sc2c(c1C(N)=O)CCN(C(C)C)C2	-6.7%	x	9.53µM*	-6.5%	x
CCN(CCCNC(=O)Cn1ncc2c3ccccc3n(C)c2c1=O)c1cccc(C)c1	x	16.2%	5.3%	x	x
